In PubChem BioAssay:

Target: Calmodulin-1 (Homo sapiens) (UniProt P0DP23)
Test: small molecules binding Ca-loaded calmodulin-1 – biochemical, small-molecule microarray, Cy5-labelled CALM1, plus calcium, artefact control for SMM control-protein annotation, profiling panel (AID 1112);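 note: score merges spot fluorescence with signal to noise from triplicate slides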
Conditions: Cy5-CALM1 binding fluorescence, higher = more signal

| SMILES | composite z-score |
| --- | --- |
| COCCOC(=O)N1C(=O)[C@@]2(c3cc(C#CCC(C(=O)OC)C(=O)OC)ccc31)[C@H](C(=O)N1CCCCCCC1)[C@H]1C(=O)O[C@H](c3ccccc3)[C@H](c3ccccc3)N1[C@@H]2c1ccc(OCCO)cc1 | 1.67 |
| C=C(CCCC)/C(=C/C[C@H](OC(C)=O)c1ccc(CO)o1)c1cnc2ccccc2c1 | -0.693 |
| [N-]=[N+]=NCc1ccccc1[C@@H]1OC(c2ccc(OCCCO)cc2)=N[C@]1(Cc1ccccc1)C(=O)N1CCCCC1 | 0.955 |
| C=CCNC(=O)[C@@H]1[C@H]2C(=O)O[C@H](c3ccccc3)[C@H](c3ccccc3)N2[C@H](c2ccc(OCCO)cc2)[C@@]12C(=O)Nc1ccccc12 | -0.495 |
| O=C1OCCC=C[C@H]2OC34C=CCN(Cc5ccccc5)C(=O)[C@H]3N(CCCCCO)C(=O)[C@@H]4C12 (stereo partly drawn) | 0.13 |
| COc1ccccc1CN1C(=O)c2ccccc2[C@@H](C(=O)NCCN2CCOCC2)[C@@H]1c1ccc(CO)cc1 | 0.0041 |
| CN1CCC(CCCO)=CC1c1ccc(CN2CCCC2)cc1 (stereo not drawn) | -0.938 |
| COCCOC(=O)N1C(=O)[C@@]2(c3cc(C#CCCO)ccc31)[C@H](c1ccc(O)cc1)N1[C@H](c3ccccc3)[C@H](c3ccccc3)OC(=O)[C@H]1[C@@H]2C(N)=O | 0.456 |
| C[C@]1(C(=O)NCc2ccccc2)c2ccccc2C(=O)N(Cc2ccc(OC(F)(F)F)cc2)[C@H]1c1ccc(CO)cc1 | 0.122 |
| COc1ccc([Si](C)(C)[C@@H]2[C@@H](CCn3cc([C@H](O)c4ccccc4)nn3)O[C@]3(C(=O)N(Cc4ccc(N5C(=O)c6cccc7cccc5c67)cc4)c4ccccc43)[C@H]2C)cc1 | 0.702 |
| [N-]=[N+]=NCc1ccccc1C[C@@]1(C(=O)NCC(O)CO)N=C(c2ccc(OCCCO)cc2)O[C@@H]1c1ccccc1CN=[N+]=[N-] (stereo partly drawn) | 0.876 |
| C=CC[C@@H](OC(=O)Nc1ccc(OC)cc1)c1ccc(O)c2ccccc12 | -0.738 |
| CCOC(=O)C[C@H]1[C@H](OC(=O)c2ccccc2-c2ccccc2)[C@@H](NC(=O)c2ccc3ccccc3c2)c2cc(OCCCO)ccc2N1C(=O)c1ccc2ccccc2n1 | -0.122 |
| N#Cc1ccc(NN2C(C(O)c3ccc([N+](=O)[O-])cc3)C=CC3C(=O)N(c4ccccc4)C(=O)C32)cc1 (stereo not drawn) | 0.235 |
| [N-]=[N+]=NCc1ccccc1[C@@H]1OC(c2ccc(OCCCO)cc2)=N[C@]1(Cc1ccccc1N=[N+]=[N-])C(=O)NCc1ccccc1 | 0.12 |
| CCOC(=O)C[C@H]1[C@H](OC(=O)c2ccc(-c3ccccc3)cc2)[C@@H](NC(=O)c2ccc3ccccc3c2)c2cc(OCCCO)ccc2N1C(=O)Cc1ccc(OC)cc1 | 0.171 |
| CC(C)NC(=O)[C@@H]1c2ccccc2C(=O)N(Cc2ccccc2Cl)[C@H]1c1ccc(CO)cc1 | 0.29 |
| CCCCC(CC)C(O)C1C=CC2C(=O)N(c3ccccc3)C(=O)C2N1Nc1ccccc1 (stereo not drawn) | 0.831 |
| CC(C)C[C@@H]1NC(=O)[C@H]2C[C@@H](C(=O)NCCCCCNC(=O)CS)[C@@H](c3cccc(OCCO)c3)N2C1=O | -0.364 |
| CCC[C@@H]1C=C(C(=O)O)[C@H](c2ccc(C)cc2)N1S(=O)(=O)c1ccc(C)cc1 | 0.0233 |
| [N-]=[N+]=NCc1ccccc1[C@H]1OC(c2ccc(OCCCO)cc2)=N[C@@]1(CCS(=O)(=O)c1ccccc1)C(=O)N1CCOCC1 | 0.786 |
| C=CC(COC(C)=O)NS(=O)(=O)c1ccc(Br)cc1 (stereo not drawn) | -0.883 |
| COCCOC(=O)N1C(=O)[C@@]2(c3cc(C#CCC(C(=O)OC)C(=O)OC)ccc31)[C@H](C(=O)N1CCN(c3ncccn3)CC1)[C@H]1C(=O)O[C@H](c3ccccc3)[C@H](c3ccccc3)N1[C@@H]2c1ccc(OCCO)cc1 | -0.127 |
| Cc1cc(C)c(C(O)C2C=CC3C(=O)N(c4ccccc4)C(=O)C3N2Nc2ccc(C#N)cc2)c(C)c1 (stereo not drawn) | 1.17 |
| Cc1ccc(S[C@]2(C(=O)NC3CC3)CC(=O)N(C3CCCCC3)[C@@H]2c2ccc(CO)cc2I)cc1 | 0.406 |
| CC(C)CNC(=O)[C@@]1(c2ccc([N+](=O)[O-])cc2)CC(=O)N(CC23CC4CC(CC(C4)C2)C3)[C@@H]1c1ccc(CO)cc1I | -0.111 |
| CC(C)c1ccc(NN2C(C(O)c3c(F)cccc3Cl)C=CC3C(=O)N(c4ccccc4)C(=O)C32)cc1 (stereo not drawn) | 0.98 |
| COCCOC(=O)N1C(=O)[C@@]2(c3cc(C#CCNC(N)=O)ccc31)[C@H](c1ccc(O)cc1)N1[C@H](c3ccccc3)[C@H](c3ccccc3)OC(=O)[C@H]1[C@@H]2C(=O)Nc1nc2ccccc2s1 | 0.707 |
